Screening data from PubChem BioAssay.
Only some compounds are listed: those with a hit (about 6.4% of all), similar ones and a draw of the others.
KinaseGlo FLuc: counter-screen: inhibitors of Kinase-Glo firefly luciferase; actives 0.28% (n = 200,000); Potency, µM (series often up to 38.3 µM), hits mostly inhibitors; Q27757; Kinase-Glo luciferase, ATP luminescence, 8 min; also: nearly all actives have a fitted effect of over 60% in size
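Inhibition of Kinase-Glo luciferase light generation was assessed at 10 uM ATP in pH 7.2 imidazole buffer, with luminescence measured after eight minutes at ambient temperature.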
VP16 counter: Gal4-VP16 reporter inhibition counter-screen. Drosophila S2 Gal4-VP16 UAS-luciferase, luminescence, 20 h. Potency, µM (top dose mostly 53.6 µM), most hits filed as inhibitors. actives 3.5% (n = 310,000). AID 2546;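 also: Gal4-VP16 expression switched on by copper sulfate through the metallothionein promoter; nearly all actives have a fitted effect of over 50% in size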
RORgamma inh: ROR gamma (mouse) transcription inhibition | Potency, µM (series often up to 53.6 µM), actives largely listed as inhibitors | P51450 | actives 5.4% (n = 310,000) | Drosophila S2 Gal4-RORgamma UAS-luciferase reporter, 20 h; also: nearly all actives have a fitted effect of over 60% in size
Target sequence (P51450 whole entry, looked up, the tested form may be a part): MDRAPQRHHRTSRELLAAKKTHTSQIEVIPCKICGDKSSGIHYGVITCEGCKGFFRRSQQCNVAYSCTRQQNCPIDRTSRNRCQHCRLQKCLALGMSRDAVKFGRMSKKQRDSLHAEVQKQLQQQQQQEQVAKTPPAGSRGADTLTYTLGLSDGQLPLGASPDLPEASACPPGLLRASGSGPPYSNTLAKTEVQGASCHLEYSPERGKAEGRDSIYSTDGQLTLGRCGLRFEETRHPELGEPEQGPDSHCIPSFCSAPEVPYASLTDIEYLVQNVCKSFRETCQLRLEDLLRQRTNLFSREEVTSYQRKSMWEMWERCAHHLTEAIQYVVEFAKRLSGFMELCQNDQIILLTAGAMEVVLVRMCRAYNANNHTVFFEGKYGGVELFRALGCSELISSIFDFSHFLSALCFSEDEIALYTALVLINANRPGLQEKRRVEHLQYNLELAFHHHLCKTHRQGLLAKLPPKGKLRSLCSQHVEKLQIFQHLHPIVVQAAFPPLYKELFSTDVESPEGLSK
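Luminescence from a UAS-regulated Photinus luciferase reporter in stably transfected Drosophila Schneider cells is measured; decreased signal marks ROR gamma inhibition. Fusion expression is induced by 700 uM copper sulfate for 20 hr.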
A number is an active result; - = inactive; ? = inconclusive; . = no result given; [ ] = dose if it differs, or a comment. Calls follow the shape of the dose curve; as a rule, active = well fitted curve in the direction sought with a large enough effect; inconclusive = small, poorly fitted or top-dose-only effect, or another doubt; inactive = no such curve, though single readings can be large; an effect the other way counts as inactive or inconclusive.

SMILES	KinaseGlo FLuc	VP16 counter	RORgamma inh
O=C(COc1ccc(Cl)cc1)N1CCN(C(=O)c2cccs2)CC1	-	17.8µM	7.08µM
O=C(N/N=C/C=C/c1ccccc1[N+](=O)[O-])c1cc(-c2ccccc2)n[nH]1	-	14µM	7.1µM
CCOC(=O)c1c(NC(=S)Nc2ccc(OC)cc2)sc2c1CCC2	-	-	?
COCCNC(=O)C(c1ccc(F)cc1)N(C(=O)CCC(=O)Nc1ccccn1)C1CCCCC1 (centres undefined)	.	-	-
Cc1occc1C(=O)N/N=C/c1ccc(-c2ccccc2)cc1	.	?	12.6µM
Cc1c(-c2ccccc2)sc2nc[nH]c(=S)c12	-	1µM	0.501µM
COc1ccc(-c2cc(C)no2)cc1S(=O)(=O)N1CCN(c2ccccc2F)CC1	.	-	-
O=C(Nc1ccc(S(=O)(=O)N2CCOCC2)cc1)c1cccc(Br)c1	.	-	-
O=C(Nc1cc(Oc2ccc(Cl)cc2)cc([N+](=O)[O-])c1)c1ccco1	-	7.9µM	?
COc1ccc(CCNC(=O)c2ccc(S(=O)(=O)N(C)c3ccccc3)cc2)cc1OC	.	-	?
COc1ccc(C(=O)CC(=O)c2ccc(OC)cc2)cc1	.	17.8µM	12.6µM
Cc1ccc(C2=Nc3ccccc3SC(c3cccc([N+](=O)[O-])c3)C2)cc1 (centres undefined)	.	13µM	5.6µM
COc1ccc(NC(=O)C/C(C)=N/NC(=O)c2ccncc2)c([N+](=O)[O-])c1	-	-	13µM
CC12CCC(C(=O)N(CSC(=S)N/N=C\c3ccccc3)C1=O)C2(C)C (centres undefined)	-	1.58µM	1.12µM
COc1ccc(S(=O)(=O)c2cnc3ccccc3n2)cc1	-	?	11µM
Cc1nc(SCC2(C)CC2(Cl)Cl)n[nH]1 (centres undefined)	.	-	-
CC(=O)/C(=N\Nc1ccccc1)Sc1nnc(-c2ccccc2)n1-c1ccccc1	-	?	10µM
CCOc1cc(NC(=S)NCCCN(C)C)c(OCC)cc1NC(=O)c1cccs1	-	-	-
NS(=O)(=O)c1cccc(NC(=O)COc2ccc([N+](=O)[O-])cc2)c1	-	-	-
Cc1ccccc1NC(=S)NCC1CCC(CNC(=S)Nc2ccccc2C)CC1 (centres undefined)	.	-	-
C=CCN(Cc1nc(-c2ccccc2)no1)C(=O)c1ccco1	.	-	?
COc1ccc(-c2csc3nc(-c4cccnc4)nc(N4CCC(C(N)=O)CC4)c23)cc1OC	-	-	-
O=C(Nn1cnc2ccccc2c1=O)c1ccc(Cl)c([N+](=O)[O-])c1	.	-	-
CN(C)c1ccc(/C=N/NC(=O)c2ccnn2C)cc1	1.78µM	-	?
O=C(/C=C\c1ccco1)Nc1nc(-c2ccccc2)cs1	-	-	?
SMILES	KinaseGlo FLuc	VP16 counter	RORgamma inh
COCc1nnc(NC(=O)C2CC(=O)N(CCc3ccc(F)cc3)C2)s1 (centres undefined)	.	-	-
COc1cc(/C=C/C(=O)c2ccc(O)cc2O)ccc1O	.	-	?
c1ccc(OCCn2cnc3ccccc32)cc1	-	-[0.365 µM]	-
Cc1cc(F)ccc1S(=O)(=O)N1CCCOC1CNC(=O)C(=O)NC1CC1 (centres undefined)	.	-	-
COc1cc(NC(=O)N[C@@H](Cc2c[nH]c3ccccc23)C(=O)O)c(C(=O)O)cc1OC	.	-	-
COc1ccccc1C1CCN(Cc2cccc(C(=O)N3CCC(O)CC3)c2)CC1	.	-	-
CCCN(CC1CC1)C(=S)NC(=O)C1CC1	-	13µM	4µM
Cc1[nH]n2c(=O)c(C#N)c(-c3ccccc3)nc2c1-c1ccccc1	-	-	-
O=C(N/N=C/C=C/c1ccccc1)c1ccccn1	.	-	-
COc1cccc(/C=N/NC(=O)C(C)n2nc(C)c([N+](=O)[O-])c2C)c1O (centres undefined)	-	0.0398µM	0.178µM
Cc1cccn2cc(-c3ccc(NC(=O)Cc4ccccc4)cc3)nc12	.	?	5µM
COCCNc1ncnc2ccc(-c3cccc(OC)c3)cc12	.	-	?
N#CCN1C(=S)N=C(Nc2cccc(Cl)c2)C12CCCCC2	-	?	2.8µM
CC1CC(C)(C)NC(=S)N1CC(=O)NCc1ccc(F)cc1 (centres undefined)	-	-	-
O=c1c(-c2ccc(O)cc2)coc2cc(O[C@@H]3O[C@H](CO)[C@@H](O)[C@H](O)[C@H]3O)cc(O)c12	.	-	-
CN(C)c1ccc(/C=N/NC(=O)c2ccn(C)n2)cc1	.	-	-
Cc1cc(-c2ccc(N3CCOCC3)cc2)nc2ccccc12	.	-	-
CCOc1ccc(N=NC2C(=O)N(C(N)=S)N=C2C)cc1 (centres undefined)	.	0.35µM	0.32µM
CCCCNC(=O)NNC(=O)c1ccco1	-	-	-
CCN(CC)CCCC(C)n1c(-c2ccccc2)nc2c(NC3CCCCC3)nc(C)nc21 (centres undefined)	-	-	-
CCN1C(=NCCN2CCOCC2)N[C@@H](CCc2ccccc2)C(C(=O)OC)=C1C	.	-	-
Oc1cccc(C=Nc2cccc3ccccc23)c1O	.	13µM	11µM
CC12CCC(O)CC1=CCC1C2CCC2(C)C1CCC21CCC(=O)O1 (centres undefined)	-	-	-
CCOc1c(Nc2ccccc2O)c(=O)c1=O	.	-	-
O=C(NC(=S)NCCCN1CCOCC1)c1ccc([N+](=O)[O-])cc1	-	-	-
SMILES	KinaseGlo FLuc	VP16 counter	RORgamma inh
COc1ccc(N2CCN(C(=O)/C=C/c3ccco3)CC2)cc1	-	-	-
CC1(C)C/C(=N\NC(=S)Nc2ccccc2F)c2cc(O)ccc2O1	-	?	3.2µM
CC(C)N1CC(O)=C(c2nc3ccccc3[nH]2)C1=N	-	-	-
COc1ccc(CCN(Cc2ccccn2)C(=S)Nc2ccccc2Cl)cc1OC	-	?	10µM
CC(=O)O[C@H]1CC[C@]2(C)[C@H]3CC=C4[C@@H]5[C@@H](C)[C@H](C)CC[C@]5(C(=O)O)CC[C@@]4(C)[C@]3(C)CC[C@H]2C1(C)C	.	-	?
O=C(O)C1Cc2ccccc2-c2ccccc2C1	.	-	-
CCN(CC)C(=O)C(=O)c1cccn1-c1cccc(OC)c1C#N	.	-	-
COc1ccc(C(CC(=O)NC(C)c2ccc(-c3ccccc3)cc2)NC(C)=O)cc1 (centres undefined)	.	-	-
O=C1C2C3C=CC(C3)C2C(=O)N1c1ccc2ccccc2c1 (centres undefined)	.	-	-
Cc1ccc(/C=C2/CNC/C(=C\c3ccc(C)cc3)C2=O)cc1	.	7.1µM	3.5µM
O=C(O)NCc1ccccc1 (tested in a mixture with another compound)	-[7.66 µM]	.	.
C[C@H]1Cc2c(COc3ccccc3)nc3c(c2CO1)CN(C(=O)C1CCCCC1)CC3	-[7.66 µM]	.	.
Cc1ccc(OCCN2CCN(c3ncnc4sc(C)c(C)c34)CC2)cc1	-	3.5µM	8.9µM
Cc1ccsc1-c1nc(CN2C[C@@H](C)O[C@@H](C)C2)c(C)o1	-	-	-
OB(O)c1cc2ccccc2s1	-	-	-
O=C(OCC(=O)N1c2ccccc2Sc2ccccc21)c1ccc[n+]([O-])c1	-	-	-
Cn1c(=O)n(C)c2cc(NS(=O)(=O)c3cccs3)ccc21	-	-	-
CCN1CCN(C(c2cccs2)C(C)NC(=S)NC2CCCCC2)CC1 (centres undefined)	.	-	-
Cc1ccc(-c2nc(-c3ccncc3)no2)cc1Cl	.	-	-
COc1cc(/C=N/NC(=O)C(N)=O)ccc1OCC(=O)N1C(C)CCCC1C (centres undefined)	.	-	-
